# Assay outcomes from PubChem.
# The full list was thinned out, with hits kept by preference.
# AMA1-RON2 inh: qHTS for Inhibitors of AMA1-RON; Towards Development of Antimalarial Drug Lead: Primary Screen | Plasmodium falciparum AMA1 (3D7) - RON2 peptide interaction | AlphaScreen AMA1-biotinylated RON2 peptide binding | Potency, µM (titrated, usually from 58.2 µM), inactives show at the top dose activity change, negative = inhibition, actives largely listed as inhibitors | 0.2% of 360,000 active | AID 720542, 2013; active = well fitted inhibition curve with a large enough effect; inconclusive = small, poorly fitted or top-dose-only effect; inactive = no such curve, though single readings can be large or run the other way;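 also: potency is read from the fitted curve at half-maximal effect; 0% = vehicle wells and -100% = peptide control; nearly all actives have a fitted effect of over 45% in size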
#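 AMA1 (3D7) with his tag at 25 nM final met compounds first, then biotinylated RON2 peptide at 25 nM; detection used donor plus acceptor beads, 10 µg/mL apiece, read by AlphaScreen after 30 min at room temperature.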
# LASV entry inh: qHTS for Inhibitors of binding or entry into cells for Lassa Virus | Lassa virus pseudotype entry inhibition, cell reporter | Potency, µM (doses to about 37.9 µM), inactives show at the highest dose activity change, negative = inhibition, usual class: inhibitors | 1.2% of 300,000 active | AID 540256, 2011; calls by dose curve; tested in HEK293 cells; also: potency is read from the fitted curve at half-maximal effect; % is scaled to controls: 0 for no effect and ±100 for the full control effect; nearly all actives have a fitted effect of over 50% in size
# MARV entry inh: qHTS for inhibitors of binding or entry into cells for Marburg Virus. Marburg virus pseudotyped entry inhibition, cell reporter. Potency, µM (titrated, usually from 37.8 µM), inactives show top-dose activity change, negative = inhibition, hits mostly inhibitors. 1.8% of 300,000 active. AID 540276, 2011; calls by dose curve; tested in HEK293 cells; also: potency is read from the fitted curve at half-maximal effect; % is scaled to controls: 0 for no effect and ±100 for the full control effect
# Shiga inhibitor: A qHTS for Small Molecule Inhibitors of Shiga Toxin | Vero cells, Shiga toxin protein synthesis inhibition reporter | inhibition, % at 38.7 µM | 9.2% of 290,000 active | AID 2315, 2010; in the data active = inhibition mostly above about 28%, no sharp cut-off; inactive = mostly below about 43%; also: 0% is about no effect
# Cycloheximide cs: Cycloheximide Counterscreen for Small Molecule Inhibitors of Shiga Toxin; cell reporter, cycloheximide protein synthesis inhibition counterscreen; max response, %; 12% of 300,000 active; in the data active = max response mostly above about 13%, no sharp cut-off; inactive = mostly below about 14%; also: read at 38.3 µM for the half of the compounds with a filed dose; 0% is about no effect
# Active calls of the source: *; ? = inconclusive; · = not tested or not shown; + = active, no number; ! = a repeat was not active; [ ] = another dose, or the depositor's remark.
SMILES,AMA1-RON2 inh,LASV entry inh,MARV entry inh,Shiga inhibitor,Cycloheximide cs
Cc1cccc2cc(CN(Cc3cccnc3)C(=S)NCCCN(C)C)c(=O)[nH]c12,1.2%,14.3%,2.0%[46.1 µM],17.0,-1.5
O=C(NNc1ncnc2c1cnn2-c1ccccc1)c1ccccc1,·,-20.7%[46.1 µM],·,·,·
CC#CCN(Cc1ccco1)C(=O)C1CCC(=O)N(Cc2ccccc2F)C1 (centres undefined),8.6%,?,13.1%,29.4,31.5*
CCOc1ccc(OCCn2nnc3ccccc3c2=O)cc1,-14.1%,-16.8%,?,58.5*,36.7*
Cn1ccc2cc(OCc3ccccc3)ccc21,?,-3.7%,?,·,·
CC(C)(C)C(=O)CSc1nc2ncc(Br)cc2[nH]1,5.6%,-11.6%,15.5%,4.1,35.6*
Cc1ccc2c(c1)nnn2C1CCN(CC(=O)Nc2ccc3c(c2)OCCO3)CC1,-8.6%,?,-0.9%,22.2,26.2*
NC(=O)Cc1ccccc1Oc1nccc(-c2c(-c3ccc(F)cc3)ncn2C2CCNCC2)n1,·,-15.5%,·,·,·
CCOC(=O)C1CCCN(Cc2ccc(O)c(OC)c2)C1 (centres undefined),-18.7%,-0.2%,12.0%,-7.7,-2.4
O=C(OCc1nnc(-c2ccc([N+](=O)[O-])cc2)o1)C1CCN(C(=O)c2ccc(F)cc2)CC1,-4.4%,·,·,·,·
CCCCCCN1CCN(C2CN(Cc3cn(Cc4ccc(C)cc4)nn3)S(=O)(=O)C2)CC1 (centres undefined),7.6%,·,·,·,·
Oc1ccc(Br)cc1-c1n[nH]c(=S)n1Cc1ccccc1,87.0%,2.6%[46.1 µM],7.4%[46.1 µM],-1.9,2.3
CCOC(=O)c1oc2cccc(OC(C)=O)c2c1C,-26.3%,7.6%,22.9%,68.0*,39.4*
O=C(/C=C/Nc1ccc(S(=O)(=O)Nc2ncccn2)cc1)c1ccc2ccccc2c1,-5.0%,2.8%,8.4%[46.1 µM],4.5,0.7
CN(Cc1cccs1)C(=O)/C=C/c1ccccc1[N+](=O)[O-],-5.9%,12.9%,8.7%[46.1 µM],69.3*,30.8
O=C(N/N=C/c1cccc([N+](=O)[O-])c1)c1ccc(Br)cc1,-10.1%,-4.1%[46.1 µM],-20.2%[46.1 µM],9.2,-4.1
CCN(CC)CCCN=C(C)C1=C(O)c2ccccc2C1=O,30.1%,?,-17.3%,17.4,2.5
O=Cc1cn(-c2ccccc2)nc1-c1cc2cc(O)ccc2oc1=O,-0.5%,-21.3%,9.3%,-8.8,-2.9
COc1ccc(CCC(=O)N2CCCC(Nc3ccc(C)c(C)c3)C2)cc1OC (centres undefined),-21.7%,·,·,-7.0,23.0*
CCc1nc2ccc(C(=O)Nc3cccc(OCC(=O)N(C)C)c3)cn2c1N(C=O)Cc1ccc(OC)cc1,3.1%,·,·,·,·
O=C(Cn1c(=O)n(Cc2nc(-c3ccccc3)no2)c(=O)c2ccccc21)Nc1cccc(C(F)(F)F)c1,·,9.3%[46.1 µM],·,·,·
CN1C(=O)c2ccc(NC(=O)c3ccc(Cl)cc3Cl)cc2C1=O,-6.4%,·,·,14.1,22.0*
CC(=O)Nc1ccc(NC(=O)CCc2c(C)nc3c(c(C)nn3-c3ccc(C)cc3)c2C)cc1,·,-3.0%[46.1 µM],-29.6%[46.1 µM],·,·
COCCNC(=S)NNc1cccc(C(=O)O)c1,119.4%,?,2.9%,66.0*,17.7
Cc1ccc(NC(=S)/C(=C(\[O-])c2ccc(F)cc2)[n+]2ccccc2)cc1,16.2%,1.7%,-18.6%[46.1 µM],36.3,21.3*
SMILES,AMA1-RON2 inh,LASV entry inh,MARV entry inh,Shiga inhibitor,Cycloheximide cs
N#Cc1cccc(Nc2ncnc3c2cnn3-c2cccc(Cl)c2)c1,·,-2.6%[46.1 µM],·,·,·
O=C(CN1CCCCCC1)Nc1ccc(Br)cn1,1.9%,·,·,25.7,14.9*
COc1ccc(-c2cnc3ccccc3n2)cc1NC(=O)CNC(=O)c1ccccc1,-5.6%,?,2.1%,35.9,35.7*
Cc1csc(=O)n1CCC(=O)OC(C)C(=O)NCc1ccccc1 (centres undefined),-8.8%,3.2%[46.1 µM],6.7%[46.1 µM],·,·
O=C(Cc1nnc(NC(=O)c2ccccc2)s1)N/N=C/c1cccc(O)c1,-1.4%,?,23.4%,12.2,13.7*
CCOC(=O)c1sc(=S)n(C)c1NC(=O)c1ccc(OC)cc1,-18.7%,16.6%,3.5%,8.0,-3.3
CC(=O)c1c(C)[nH]c(C2=NNC(=NC(C)(C)C)SC2)c1C,24.8%,15.2%[46.1 µM],21.5%[46.1 µM],82.2*,29.4*
COc1ccc(C(=O)N/N=C/c2ccccc2OC(=O)c2ccccc2)cc1,77.5%,?,12.6µM*,41.2*,33.4*
